The results in this text go back to PubChem BioAssay (EPA / NIEHS).

Several values for one entry are separate records, joined by “and”; a condition that tells them apart may be missing. Identical values can stand only once. Some compounds were tested as several samples or in several runs, with calls that do not always agree. Activity calls are given as the source filed them. The calls were made as follows: active = hit-call score of the fitted dose curve at least 0.9, where 1 is the maximum; inactive = score below 0.9.

Details in all cases: mRNA level, 48 h; actives raise or lower the signal
Read-out in test [1]: adenosine kinase (ADK) gene, ADK (gene 132)
In words: LTEA_HepaRG_ADK: Life Technologies and Expression Analysis (LTEA) Assay for adenosine kinase (ADK) gene using HepaRG (AID 2283471). The gist of the method: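 Read-out is ADK transcript level measured by qRT-PCR and normalised to three housekeeping genes. Cells are human HepaRG, dosed for 48 h at up to 100 uM in 0.5% DMSO. Gain or loss of signal is fitted against DMSO controls.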

Read-out in test [2]: Alpha-fetoprotein (AFP) gene, AFP (gene 174)
The test can be described thus: LTEA_HepaRG_AFP: Life Technologies and Expression Analysis (LTEA) Assay for Alpha-fetoprotein (AFP) gene using HepaRG (AID 2283472). The method in brief:
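qRT-PCR (Fluidigm TaqMan) readout of AFP transcript, normalized to three housekeeping genes, fitted bidirectionally against 0.5% DMSO baseline. HepaRG cells received chemicals for 48 h in serum-free induction medium, top concentration 100 uM, half-log steps.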

Read-out in test [3]: BCL2L11 (gene 10018)
In words: LTEA_HepaRG_BCL2L11: Life Technologies and Expression Analysis (LTEA) Assay for Bcl-2 (BCL2L11) gene using HepaRG (AID 2283473). The gist of the method:
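Human hepatic HepaRG cultures are treated 48 h with test chemicals (maximum 100 uM, 0.5% DMSO vehicle). Expression of BCL2L11 is measured by qRT-PCR against ACTB, GAPDH and POLR2A, with activity in either direction scored relative to vehicle.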

Read-out in test [4]: Apolipoprotein A-V (APOA5) gene, APOA5 (gene 116519)
In words: LTEA_HepaRG_APOA5: Life Technologies and Expression Analysis (LTEA) Assay for Apolipoprotein A-V (APOA5) gene using HepaRG (AID 2283474). The method in brief:
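Concentration-response of APOA5 expression in HepaRG: eight half-log doses to 100 uM, 48 h, qRT-PCR normalized to ACTB/GAPDH/POLR2A, bidirectional fitting with 0.5% DMSO as baseline.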

Read-out in test [5]: Apoptosis regulator Bcl-2 (Homo sapiens) (UniProt P10415)
The test can be described thus: LTEA_HepaRG_BCL2: Life Technologies and Expression Analysis (LTEA) Assay for Bcl-2 gene using HepaRG (AID 2283475). The method in brief: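 qRT-PCR read-out (Fluidigm TaqMan) of BCL2 transcript, normalised to three housekeeping genes, after 48 h chemical exposure of HepaRG cells; 8-point half-log series, top 100 uM, 0.5% DMSO vehicle. Gain or loss of signal fitted relative to DMSO baseline.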

Read-out in test [6]: Bcl-2 (BID) gene, BID (gene 637)
In words: LTEA_HepaRG_BID: Life Technologies and Expression Analysis (LTEA) Assay for Bcl-2 (BID) gene using HepaRG (AID 2283476). The gist of the method: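 HepaRG, 48 h exposure, 8-pt half-log series, top 100 uM, 0.5% DMSO vehicle, duplicates. Readout: BID mRNA by TaqMan qRT-PCR; housekeeping-normalized; bidirectional curve fit vs DMSO baseline.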

Read-out in test [7]: Caspase-3 (Homo sapiens) (UniProt P42574)
The test can be described thus: LTEA_HepaRG_CASP3: Life Technologies and Expression Analysis (LTEA) Assay for cysteine-aspartic acid protease (CASP3) using HepaRG (AID 2283477). The gist of the method:
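Transcript-level assay: CASP3 mRNA in human HepaRG after 48 h treatment, eight half-log concentrations from 100 uM in 0.5% DMSO, quantified by qRT-PCR.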

Read-out in test [8]: Cytochrome P450 (CYP24A1), CYP24A1 (gene 1591)
The test can be described thus: LTEA_HepaRG_CYP24A1: Life Technologies and Expression Analysis (LTEA) Assay for Cytochrome P450 (CYP24A1) using HepaRG (AID 2283478). The gist of the method: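 Gene expression of CYP24A1 by TaqMan qRT-PCR in HepaRG after 48 h treatment, highest concentration 100 uM; activity fitted in both directions relative to DMSO vehicle.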

Read-out in test [9]: Cytochrome P450 (CYP1A2), CYP1A2 (gene 1544)
In words: LTEA_HepaRG_CYP1A2: Life Technologies and Expression Analysis (LTEA) Assay for Cytochrome P450 (CYP1A2) using HepaRG (AID 2283479). The method in brief:
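In duplicate wells, HepaRG cultures maintained in 0.5% DMSO were treated 48 h across an 8-point, half-log series topping at 100 uM; phenobarbital (1 mM) served as induction control. Expression was read by qRT-PCR.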

Read-out in test [10]: cysteine-aspartic acid protease (CASP8), CASP8 (gene 841)
In words: LTEA_HepaRG_CASP8: Life Technologies and Expression Analysis (LTEA) Assay for cysteine-aspartic acid protease (CASP8) using HepaRG (AID 2283480). The gist of the method:
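qRT-PCR readout of CASP8 mRNA, normalized to three housekeeping genes, after 48 h chemical exposure of HepaRG cells; 8-point half-log series, top 100 uM, 0.5% DMSO vehicle. Bidirectional curve fitting against DMSO baseline.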

Read-out in test [11]: Cytochrome P450 (CYP2B6), CYP2B6 (gene 1555)
The test can be described thus: LTEA_HepaRG_CYP2B6: Life Technologies and Expression Analysis (LTEA) Assay for Cytochrome P450 (CYP2B6) using HepaRG (AID 2283481). The gist of the method:
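Human HepaRG, 48 h dosing, 0.5% DMSO vehicle, top dose 100 uM. CYP2B6 transcript by qRT-PCR, housekeeping-normalized, bidirectional curve fit.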

Read-out in test [12]: Cytochrome P450 2C19 (Homo sapiens) (UniProt P33261)
In words: LTEA_HepaRG_CYP2C19: Life Technologies and Expression Analysis (LTEA) Assay for CYP2C19 using HepaRG (AID 2283482). The method in brief:
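Endpoint: CYP2C19 mRNA change, bidirectional fit vs 0.5% DMSO. Cells: HepaRG, 48 h exposure, eight-point series topping at 100 uM. Quantitation: qRT-PCR normalized to ACTB, GAPDH, POLR2A.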

Read-out in test [13]: CYP2C8 (gene 1558)
In words: LTEA_HepaRG_CYP2C8: Life Technologies and Expression Analysis (LTEA) Assay for CYP2C8 using HepaRG (AID 2283483). The method in brief:
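HepaRG (human liver line), 48 h chemical exposure, 8-pt half-log series from 100 uM, 0.5% DMSO vehicle. Readout: CYP2C8 transcript by qRT-PCR, housekeeping-normalized. Bidirectional fit vs DMSO baseline.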

Read-out in test [14]: CYP2C9 (gene 1559)
The test can be described thus: LTEA_HepaRG_CYP2C9: Life Technologies and Expression Analysis (LTEA) Assay for CYP2C9 using HepaRG (AID 2283484). The method in brief: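 HepaRG, 48 h dosing, 8-pt half-log series, top 100 uM, 0.5% DMSO vehicle. Read-out: CYP2C9 transcript by TaqMan qRT-PCR, housekeeping-normalized (ACTB/GAPDH/POLR2A). Gain or loss fitted vs DMSO baseline.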

Read-out in test [15]: CYP2E1 (gene 1571)
In words: LTEA_HepaRG_CYP2E1: Life Technologies and Expression Analysis (LTEA) Assay for CYP2E1 using HepaRG (AID 2283485). The method in brief:
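CYP2E1 transcript was measured by TaqMan qRT-PCR in human HepaRG cultures after 48 h chemical exposure (top 100 uM, half-log steps, 0.5% DMSO vehicle). Housekeeping-gene normalization; gain or loss fitted relative to DMSO baseline.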

Read-out in test [16]: CYP4A11 (gene 1579)
The test can be described thus: LTEA_HepaRG_CYP4A11: Life Technologies and Expression Analysis (LTEA) Assay for CYP4A11 using HepaRG (AID 2283486). The method in brief: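 Human hepatic HepaRG cultures receive duplicate 48 h exposures across a concentration-response series topping at 100 uM. Expression changes in CYP4A11 are measured by qRT-PCR relative to DMSO controls.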

Read-out in test [17]: Cytochrome P450 3A4 (Homo sapiens) (UniProt P08684)
The test can be described thus: LTEA_HepaRG_CYP3A4: Life Technologies and Expression Analysis (LTEA) Assay for CYP3A4 using HepaRG (AID 2283487). The method in brief: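 HepaRG, 48 h exposure, 8-pt CRC from 100 uM (half-log), 0.5% DMSO, duplicates; serum-free induction medium. Readout: CYP3A4 mRNA, qRT-PCR, ACTB/GAPDH/POLR2A normalization. Bidirectional fit vs DMSO.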

Read-out in test [18]: DNA damage-inducible transcript 3 (DDIT3), DDIT3 (gene 1649)
The test can be described thus: LTEA_HepaRG_DDIT3: Life Technologies and Expression Analysis (LTEA) Assay for DNA damage-inducible transcript 3 (DDIT3) using HepaRG (AID 2283488). The method in brief:
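qRT-PCR readout (Fluidigm TaqMan), housekeeping-normalized to ACTB, GAPDH, POLR2A. HepaRG cells, 48 h exposure, 8-point half-log series from 100 uM in 0.5% DMSO, duplicates. Gain or loss of signal fitted against DMSO baseline.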

Read-out in test [19]: Pro-epidermal growth factor (Homo sapiens) (UniProt P01133)
The test can be described thus: LTEA_HepaRG_EGF: Life Technologies and Expression Analysis (LTEA) Assay for Epidermal growth factor (EGF) using HepaRG (AID 2283489). The method in brief:
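Concentration-response mRNA assay: HepaRG cells dosed 48 h (max 100 uM, 0.5% DMSO), EGF measured by qRT-PCR and normalized to ACTB/GAPDH/POLR2A.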

Read-out in test [20]: Early growth response protein 1 (EGR1) transcription factor, EGR1 (gene 1958)
In words: LTEA_HepaRG_EGR1: Life Technologies and Expression Analysis (LTEA) Assay for Early growth response protein 1 (EGR1) transcription factor using HepaRG (AID 2283490). The gist of the method: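 HepaRG, 48 h exposure, 8-pt half-log series from 100 uM, 0.5% DMSO vehicle; EGR1 transcript by TaqMan qRT-PCR (Fluidigm array), housekeeping-normalized; bidirectional fit relative to DMSO baseline.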

Cytochrome P450 2C19 (Homo sapiens), sequence (P33261 whole entry, looked up): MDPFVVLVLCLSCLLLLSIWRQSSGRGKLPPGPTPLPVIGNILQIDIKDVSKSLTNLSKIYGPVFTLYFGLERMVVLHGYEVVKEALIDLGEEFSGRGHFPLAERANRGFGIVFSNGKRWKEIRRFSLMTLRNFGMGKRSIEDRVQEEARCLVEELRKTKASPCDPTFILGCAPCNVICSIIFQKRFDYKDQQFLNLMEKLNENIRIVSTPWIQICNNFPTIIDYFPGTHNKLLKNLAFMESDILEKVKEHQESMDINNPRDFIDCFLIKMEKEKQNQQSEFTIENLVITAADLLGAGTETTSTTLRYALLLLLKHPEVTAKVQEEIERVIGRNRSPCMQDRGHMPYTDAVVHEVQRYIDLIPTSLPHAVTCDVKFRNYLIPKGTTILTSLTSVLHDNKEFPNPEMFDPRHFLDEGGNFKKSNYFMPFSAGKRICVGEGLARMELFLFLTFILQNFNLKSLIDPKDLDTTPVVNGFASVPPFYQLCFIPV
Cytochrome P450 3A4 (Homo sapiens), sequence (P08684 whole entry, looked up): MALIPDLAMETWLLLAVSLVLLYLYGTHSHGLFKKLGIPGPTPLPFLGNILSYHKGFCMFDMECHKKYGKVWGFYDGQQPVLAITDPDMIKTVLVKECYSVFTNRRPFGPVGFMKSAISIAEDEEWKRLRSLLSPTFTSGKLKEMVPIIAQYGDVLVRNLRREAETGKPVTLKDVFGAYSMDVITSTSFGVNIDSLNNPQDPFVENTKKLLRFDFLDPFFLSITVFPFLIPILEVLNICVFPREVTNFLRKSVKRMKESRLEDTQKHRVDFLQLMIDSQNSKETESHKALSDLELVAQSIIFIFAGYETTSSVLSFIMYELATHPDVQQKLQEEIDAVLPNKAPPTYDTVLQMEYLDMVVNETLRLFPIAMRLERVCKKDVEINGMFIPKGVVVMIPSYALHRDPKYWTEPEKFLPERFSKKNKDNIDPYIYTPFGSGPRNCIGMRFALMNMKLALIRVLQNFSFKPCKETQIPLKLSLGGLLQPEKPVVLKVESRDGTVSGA
Caspase-3 (Homo sapiens), sequence (P42574 whole entry, looked up): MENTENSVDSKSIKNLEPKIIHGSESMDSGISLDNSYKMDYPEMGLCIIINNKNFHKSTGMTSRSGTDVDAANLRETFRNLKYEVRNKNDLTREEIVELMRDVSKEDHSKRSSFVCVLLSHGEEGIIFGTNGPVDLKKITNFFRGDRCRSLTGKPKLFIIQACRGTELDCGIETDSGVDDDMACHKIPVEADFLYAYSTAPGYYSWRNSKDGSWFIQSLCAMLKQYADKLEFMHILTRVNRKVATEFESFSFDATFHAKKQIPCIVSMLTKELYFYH
Apoptosis regulator Bcl-2 (Homo sapiens), sequence (P10415 whole entry, looked up): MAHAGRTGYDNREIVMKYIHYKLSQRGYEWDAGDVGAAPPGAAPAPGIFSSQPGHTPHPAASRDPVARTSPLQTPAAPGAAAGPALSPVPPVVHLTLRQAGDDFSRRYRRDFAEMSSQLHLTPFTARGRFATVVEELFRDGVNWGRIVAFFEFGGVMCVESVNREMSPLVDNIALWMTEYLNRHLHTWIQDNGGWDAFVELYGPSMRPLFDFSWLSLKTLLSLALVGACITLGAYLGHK

In the case of `CCCCOCCOCCO`, the call in [1], in test [2], in test [3], in [4], in [5] and in [6] was inactive. The molecule was classed as inactive in [7], in test [8], in test [9], in test [10], in test [11] and in test [12]. Besides, the call in test [13], in test [14], in test [15], in test [16], in test [17] and in test [18] was inactive. Moreover, the molecule was called inactive in [19] and in test [20].
On to `C=C(C)C(N)=O`, for which the call in test [1], in test [2], in test [3], in test [4], in [5] and in test [6] was inactive. In addition, the result in [7], in test [8], in test [9], in test [10], in test [11] and in test [12] was inactive. Moreover, the molecule was called inactive in test [13], in [14], in test [15], in test [16], in test [17] and in [18]. For the same molecule, the outcome in test [19] and in test [20] was inactive.
On to `CC/C(=C(\c1ccccc1)c1ccc(OCCN(C)C)cc1)c1ccccc1`, for which the AC50 was 71.2 µM (active) in test [1]; 22.4 µM (active) and 27 µM (active) in [2]; 74.6 µM (active) in test [3]; 92.5 µM (active) in test [6]; 66.4 µM (active) in test [7]; 11.9 µM (active) in test [9]. In addition, the AC50 in [10] was 72.5 µM (active) and 77.4 µM (active); in [15] it was 17 µM (active) and 23.7 µM (active); in [16] it was 19.7 µM (active) and 22.4 µM (active); in test [18], 64.7 µM (active) and 72.2 µM (active); in test [20] it was 73.6 µM (active). Further, the result in test [1], in test [3], in [4], in [5], in test [6] and in test [7] was inactive. Besides, the call in [8], in test [9], in test [11], in [12], in [13] and in test [17] was inactive. Moreover, the molecule was called inactive in test [19] and in [20].
